Test results: PubChem BioAssay (NCI)
Compounds without any hit were thinned out: in the full panel of roughly 83,000, 20% have a hit.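 Treatment: one concentration, 48 hours, 96-well format. Scoring: percent growth, with anything below 10 considered active.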 Activity calls are given as the source filed them.

What was measured:
Assay in all cases: NCI-60 one-dose screen, 48 h (100 = growth as untreated, 0 = no growth, -100 = all killed)
Settings in all cases: 10 µM unless noted
DU-145 prostate = system: DU-145 prostate
K-562 leukemia = system: K-562 leukemia
MALME-3M melanoma = system: MALME-3M melanoma
MDA-MB-231 breast = system: MDA-MB-231 breast
RXF 393 renal = system: RXF 393 renal
SF-268 CNS = system: SF-268 CNS
SF-295 CNS = system: SF-295 CNS
SF-539 CNS = system: SF-539 CNS
UACC-257 melanoma = system: UACC-257 melanoma
HCT-15 colon = system: HCT-15 colon
HT29 colon = system: HT29 colon
SNB-75 CNS = system: SNB-75 CNS
SNB-19 CNS = system: SNB-19 CNS
U251 CNS = system: U251 CNS
PC-3 prostate = system: PC-3 prostate
SK-MEL-5 melanoma = system: SK-MEL-5 melanoma
UACC-62 melanoma = system: UACC-62 melanoma
LOX IMVI melanoma = system: LOX IMVI melanoma
SK-MEL-28 melanoma = system: SK-MEL-28 melanoma

Measured: growth

Cc1cc(C(=O)O)c(C)n1-c1cccc(C(=O)O)c1
active: HCT-15 colon 9.52%
inactive: DU-145 prostate 16.9% | K-562 leukemia 63.3% | MALME-3M melanoma 113% | MDA-MB-231 breast 96.8% | RXF 393 renal 61.8% | SF-268 CNS 84.5% | SF-295 CNS 61.3% | SF-539 CNS 102% | UACC-257 melanoma 70.1% | HT29 colon 28.4% | SNB-75 CNS 121% | SNB-19 CNS 87% | U251 CNS 64.2% | PC-3 prostate 98.4% | SK-MEL-5 melanoma 95.8% | UACC-62 melanoma 85.1% | LOX IMVI melanoma 65% | SK-MEL-28 melanoma 102%

C1CCC([PH+](C2CCCCC2)C2CCCCC2[PH+](C2CCCCC2)C2CCCCC2)CC1.[Au].[CH-]1CCCCC1C1CCCC[N-]1 (stereo not given)
active: DU-145 prostate -52.8% | K-562 leukemia -0.185% | MALME-3M melanoma -44.3% | MDA-MB-231 breast -27.6% | RXF 393 renal -92.4% | SF-268 CNS -55% | SF-295 CNS -42.9% | SF-539 CNS -90.4% | UACC-257 melanoma -53.8% | HCT-15 colon -26.2% | HT29 colon 2.8% | SNB-75 CNS -31.8% | SNB-19 CNS -96.6% | U251 CNS -84.3% | PC-3 prostate -16.7% | SK-MEL-5 melanoma -98% | UACC-62 melanoma -79.7% | LOX IMVI melanoma -96.5% | SK-MEL-28 melanoma -83.2%

C=C(C)[C@@H]1CCC[C@]2(COS(=O)(=O)c3ccc(C)cc3)CC[C@]3(C)[C@@H](CC[C@@H]4[C@@]5(C)CCCNC(C)(C)[C@@H]5CC[C@]43C)[C@@H]12
active: DU-145 prostate 0.903% | K-562 leukemia -33.4% | MALME-3M melanoma 4.1% | MDA-MB-231 breast -10.3% | RXF 393 renal -79.9% | SF-295 CNS -11.5% | HCT-15 colon -61.5% | LOX IMVI melanoma -86.5%
inactive: SF-268 CNS 48.2% | SF-539 CNS 71.9% | UACC-257 melanoma 58.5% | SNB-75 CNS 81.6% | SNB-19 CNS 39% | PC-3 prostate 10.5% | SK-MEL-5 melanoma 92.1% | UACC-62 melanoma 87.7% | SK-MEL-28 melanoma 68.3%

O=C1c2ccccc2-c2c1c1c(=O)[nH]c3ccccc3c1n2Cc1ccccc1
inactive: DU-145 prostate 79% | K-562 leukemia 63.3% | MALME-3M melanoma 14% | MDA-MB-231 breast 62% | RXF 393 renal 25.2% | SF-268 CNS 50.7% | SF-295 CNS 60.3% | SF-539 CNS 55.7% | UACC-257 melanoma 74.9% | HCT-15 colon 84.5% | HT29 colon 75.6% | SNB-75 CNS 70.8% | SNB-19 CNS 68.7% | PC-3 prostate 74% | SK-MEL-5 melanoma 60.6% | UACC-62 melanoma 53.8% | LOX IMVI melanoma 82.7% | SK-MEL-28 melanoma 85.7%

N=C(N)c1ccc(-c2ccc(-c3ccccc3)o2)cc1
active: DU-145 prostate -11.2% | K-562 leukemia -33.2% | MALME-3M melanoma -81.5% | MDA-MB-231 breast -58.2% | RXF 393 renal -76.3% | SF-268 CNS -31.1% | SF-295 CNS -70.4% | SF-539 CNS -83.7% | UACC-257 melanoma -72.4% | HCT-15 colon -62.1% | HT29 colon -76.5% | SNB-19 CNS -16.9% | U251 CNS -77.7% | PC-3 prostate -23.3% | SK-MEL-5 melanoma -80.6% | UACC-62 melanoma -70% | LOX IMVI melanoma -89.8% | SK-MEL-28 melanoma -61.1%
inactive: SNB-75 CNS 19.8%

Clc1ccc2c(c1)C(c1c[nH]c3ccccc13)(c1c[nH]c3ccccc13)CCO2
active: HT29 colon -46.2%
inactive: DU-145 prostate 88% | K-562 leukemia 73.1% | MALME-3M melanoma 106% | MDA-MB-231 breast 55.5% | RXF 393 renal 95.6% | SF-268 CNS 71.5% | SF-295 CNS 70% | SF-539 CNS 95.4% | UACC-257 melanoma 38.1% | HCT-15 colon 87.1% | SNB-75 CNS 68.4% | SNB-19 CNS 97.4% | U251 CNS 46.8% | PC-3 prostate 35.3% | SK-MEL-5 melanoma 83.8% | UACC-62 melanoma 57% | LOX IMVI melanoma 79.4% | SK-MEL-28 melanoma 95.3%

COc1cc(C2CC(c3ccc(Nc4nc(Nc5ccc(Cl)cc5)nc(Nc5ccc(Cl)cc5)n4)cc3)=NN2C(C)=O)cc(OC)c1OC (stereo not given)
inactive: DU-145 prostate 115% | K-562 leukemia 73.5% | MALME-3M melanoma 99.2% | MDA-MB-231 breast 102% | RXF 393 renal 92.4% | SF-268 CNS 106% | SF-295 CNS 102% | SF-539 CNS 98.7% | UACC-257 melanoma 103% | HCT-15 colon 88.9% | HT29 colon 97.2% | SNB-75 CNS 106% | SNB-19 CNS 102% | U251 CNS 93.6% | PC-3 prostate 89.9% | SK-MEL-5 melanoma 81.3% | UACC-62 melanoma 90.1% | LOX IMVI melanoma 105% | SK-MEL-28 melanoma 119%

CCCCCCCCCCCCCCCCOCCCOP(=O)(O)C1CCCN(O)C1=O (stereo not given)
active: RXF 393 renal 7.41% | SF-268 CNS 5.39% | SF-295 CNS 3.46% | SF-539 CNS -4.5% | HCT-15 colon 7.93% | SK-MEL-5 melanoma -65.8% | UACC-62 melanoma -13% | LOX IMVI melanoma 0.67%
inactive: DU-145 prostate 24.6% | K-562 leukemia 19.4% | MALME-3M melanoma 20.4% | MDA-MB-231 breast 42.7% | UACC-257 melanoma 18.2% | HT29 colon 23.1% | SNB-75 CNS 22.8% | SNB-19 CNS 22% | U251 CNS 18.7% | PC-3 prostate 13.5% | SK-MEL-28 melanoma 38.3%

CCCCCN1C(=O)/C(=c2\sc3n(c2=O)C2C(NN=3)N(CC)C(=O)N2CC)c2ccccc21 (stereo not given)
inactive: UACC-257 melanoma 31.5% | SK-MEL-5 melanoma 16.8% | UACC-62 melanoma 10.7% | SK-MEL-28 melanoma 19.2%
active: DU-145 prostate -67.1% | K-562 leukemia -71.9% | MALME-3M melanoma -32.4% | MDA-MB-231 breast -30.8% | RXF 393 renal -28.9% | SF-268 CNS -2.82% | SF-295 CNS -24.8% | SF-539 CNS -90.2% | HCT-15 colon 1.05% | HT29 colon -57.1% | SNB-75 CNS -51.5% | SNB-19 CNS -1.3% | U251 CNS -83.4% | PC-3 prostate -20.2% | LOX IMVI melanoma -43.5%

NC(=O)CSc1oc(-c2ccccc2)nc1S(=O)(=O)c1ccc(Br)cc1
inactive: DU-145 prostate 85.6% | K-562 leukemia 91.7% | MALME-3M melanoma 59.4% | MDA-MB-231 breast 52.7% | RXF 393 renal 46.5% | SF-268 CNS 72.6% | SF-295 CNS 80.7% | SF-539 CNS 45.7% | UACC-257 melanoma 84.7% | HCT-15 colon 90.6% | HT29 colon 50.2% | SNB-19 CNS 83% | U251 CNS 54.6% | PC-3 prostate 77.9% | SK-MEL-5 melanoma 55.7% | UACC-62 melanoma 49.5% | LOX IMVI melanoma 94.3% | SK-MEL-28 melanoma 87.7%
active: SNB-75 CNS 9.67%

O=C1Nc2ccccc2/C1=C/c1cccn1CCCCn1c2ccccc2c(=O)c2ccccc21
inactive: DU-145 prostate 94.2% | K-562 leukemia 59.5% | MALME-3M melanoma 91.9% | MDA-MB-231 breast 64.7% | RXF 393 renal 88.1% | SF-268 CNS 83.1% | SF-295 CNS 101% | SF-539 CNS 93% | UACC-257 melanoma 105% | HCT-15 colon 31.7% | HT29 colon 89.1% | SNB-75 CNS 78% | SNB-19 CNS 98.4% | U251 CNS 95.1% | PC-3 prostate 55.1% | SK-MEL-5 melanoma 38.6% | UACC-62 melanoma 51.8% | LOX IMVI melanoma 82.5% | SK-MEL-28 melanoma 105%

CCOC(=O)c1cc2c(n1Cc1cc(OC)c(OC)c(OC)c1)-c1nc(N)sc1CCC2
inactive: DU-145 prostate 79.1% | K-562 leukemia 24.6% | MALME-3M melanoma 69.5% | MDA-MB-231 breast 51.6% | RXF 393 renal 54.9% | SF-268 CNS 70.5% | SF-295 CNS 26% | SF-539 CNS 62.5% | UACC-257 melanoma 43.9% | HCT-15 colon 35.9% | HT29 colon 19.3% | SNB-75 CNS 60.3% | SNB-19 CNS 61.3% | U251 CNS 38.9% | PC-3 prostate 26.3% | SK-MEL-5 melanoma 19.6% | UACC-62 melanoma 35.5% | LOX IMVI melanoma 48.5% | SK-MEL-28 melanoma 69.4%

CCOC(=O)C1=C(c2ccccc2)N=C2SC=C(c3ccc(Cl)cc3)N2C1c1ccc(Br)cc1 (stereo not given)
inactive: DU-145 prostate 90.3% | K-562 leukemia 84.1% | MALME-3M melanoma 87.4% | MDA-MB-231 breast 68.5% | RXF 393 renal 68.6% | SF-268 CNS 77% | SF-295 CNS 88.7% | SF-539 CNS 94.9% | UACC-257 melanoma 79% | HCT-15 colon 80.8% | HT29 colon 82.2% | SNB-75 CNS 81.7% | SNB-19 CNS 85.4% | U251 CNS 85.8% | PC-3 prostate 40.6% | SK-MEL-5 melanoma 67.7% | UACC-62 melanoma 67.7% | LOX IMVI melanoma 84.8% | SK-MEL-28 melanoma 98.3%

CS(=O)(=O)Nc1cncc(-c2ccc3ncnc(Nc4cncc(Cl)c4)c3c2)c1
inactive: DU-145 prostate 88.4% | K-562 leukemia 100% | MALME-3M melanoma 65.1% | MDA-MB-231 breast 77.1% | RXF 393 renal 87.3% | SF-268 CNS 68.1% | SF-295 CNS 97.1% | SF-539 CNS 74.6% | UACC-257 melanoma 67.9% | HCT-15 colon 92.9% | HT29 colon 80% | SNB-75 CNS 82.4% | SNB-19 CNS 68.2% | U251 CNS 59.2% | PC-3 prostate 84.7% | SK-MEL-5 melanoma 95.4% | UACC-62 melanoma 69.6% | LOX IMVI melanoma 79.7% | SK-MEL-28 melanoma 81.6%

O=C(OC(CO)C(=O)NC12CC3CC(CC(C3)C1)C2)c1ccc(Cl)cc1 (stereo not given)
inactive: DU-145 prostate 103% | K-562 leukemia 95.5% | MALME-3M melanoma 104% | MDA-MB-231 breast 105% | RXF 393 renal 103% | SF-268 CNS 104% | SF-295 CNS 100% | SF-539 CNS 96% | UACC-257 melanoma 100% | HCT-15 colon 99.4% | HT29 colon 100% | SNB-75 CNS 102% | SNB-19 CNS 98.8% | PC-3 prostate 98.6% | SK-MEL-5 melanoma 98.3% | LOX IMVI melanoma 101% | SK-MEL-28 melanoma 108%
